Compounds with a hit are over-represented: about 1.4% of the library has one in this group of screens.
BCR signal inh = inhibitors of chronic active B-cell receptor signaling | AID 493014 | ABC-DLBCL IkBa-CBG/CBR reporter, luminescence ratio, 4 h | Potency, µM (series often up to 46.1 µM), inactives show at the top dose activity change, negative = inhibition, hits mostly inhibitors | 340,000 compounds, 0.05% hits; active means well fitted inhibition curve with a large enough effect in the signal ratio, with a control signal flat, not every such curve was filed as active; inconclusive means small, poorly fitted or top-dose-only effect, or effect the other way, or a change in a side signal; the % refers to the signal ratio;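 further: potency means the concentration at half of the fitted maximal effect; plate controls were basal doxycycline-induced cells for no effect and cells given 10 µM MG132 for full effect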
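TMD8 human ABC-DLBCL cells with doxycycline-inducible IκBα–green luciferase fusion and unfused red luciferase, in 0.5% FBS medium; compounds up to 46 uM, 4 h at 37C. Green/red luminescence ratio, filter-overlap corrected, fitted to concentration-response curves.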
IL2 activator = IL-2 activation; 360,000 compounds, 0.065% hits; IL-2 activation reporter assay, cell-based qHTS; stimulated with anti-CD3/CD4/CD28 beads; in transgenic mouse T cells; activation, % (series mostly up to about 46 µM); in the data active means activation above about 50%; inconclusive means mostly about 30% to 49%; further: 0% is about no effect
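Readout: EGFP and DsRed signals by fluorescent plate cytometry. Unstimulated transgenic mouse T cells received compound 60 min before antibody-bead stimulation, then incubated 18 h at 37 degrees C.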
N370S GC mod = inhibits or activates N370S mutant glucocerebrosidase; P04062; Potency, µM (titrated, usually from 59.4 µM), for inactives: at the top dose activity change, negative = inhibition, most hits filed as inhibitors; N370S GC spleen homogenate, 4MU-glucoside fluorescence; 330,000 compounds, 0.092% hits;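 further: potency means the concentration at half of the fitted maximal effect; 0% = full enzyme activity and -100% = no enzyme basal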
Nrf2 activator = activates Nrf2 signaling | AREc32 ARE-luciferase reporter (MCF7-derived line), luminescence, 24 h | Potency, µM (titrated, usually from 46.1 µM), for the others: at the highest dose activation, usual class: activators | 410,000 compounds, 0.31% hits; further: potency means the concentration at half of the fitted maximal effect; % of control where 0% means no effect; nearly all actives have a fitted effect of over 65% in size
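AREc32 cells carrying an ARE-driven firefly luciferase, 1000 cells/well in OPTI-MEM with 5% FBS, dosed after overnight attachment and incubated 24 hr at 37 deg C. Steady-Glo luminescence read after 30 min at RT.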
BRCA1 expr up = BRCA1 expression activation; 380,000 compounds, 1.1% hits; Potency, µM (highest dose often 46.1 µM), without a hit: at the top dose activation, hits mostly activators; MCF7-BRCA1-FFLuc reporter, luminescence, 48 h; response scale: scaled: vehicle 0%, 10 µM genistein 100%; AID 624202; further: potency means the concentration at half of the fitted maximal effect; nearly all actives have a fitted effect of over 80% in size
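MCF7 cells carrying a BRCA1-firefly luciferase reporter (2000 cells/well, phenol-red free MEM) were attached for 2 h at 37 °C, then given compounds for 48 h. Luminescence was read 15 min after luciferase reagent; activity normalized to genistein (10 microM) and DMSO.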
a7 integrin act = activates integrin-mediated alleviation for muscular dystrophy | alpha7betagal myoblasts, beta-gal FDG fluorescence, 48 h | Potency, µM (series often up to 38.3 µM), inactives show at the top dose activation, usual class: activators | 350,000 compounds, 0.064% hits;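 further: potency means the concentration at half of the fitted maximal effect; 100% = response of the positive control SU9516; nearly all actives have a fitted effect of over 60% in size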
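alpha7betagal+/- myoblasts (passage 13, 250/well) treated 48 h at 37C with compounds at 1:260 dilution of DMSO stock. Lysed, then beta-galactosidase activity read as FDG fluorescence (ex 480/em 540) after 30 min, with pre-read for autofluorescence.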
* marks the source's active call; other numbers are inactive results; ? = inconclusive; · = not tested or not shown; [ ] = dose if it differs, or a comment. Unless noted, the call rests on the fitted dose curve; in most records, active means well fitted curve in the direction sought with a large enough effect; inconclusive means small, poorly fitted or top-dose-only effect, or another doubt; inactive means no such curve, though single readings can be large; an effect the other way counts as inactive or inconclusive.

SMILES | BCR signal inh | IL2 activator | N370S GC mod | Nrf2 activator | BRCA1 expr up | a7 integrin act
CN(C)c1ccc(/C=C2\C=Nc3ccccc32)cc1 | · | · | · | · | 0% | ·
O=C(Nc1ccc2c(c1)OCO2)c1cc(C2CC2)on1 | ? | -2 | -14% | -1% | 4.5µM* | -27%
COc1ccc(-n2c(C)c(C(C)=O)c3cc(OC(C)=O)ccc32)cc1 | 0% | 2 | 2% | 0% | 1% | 10µM*
Cc1ccc(C(=O)CSc2ncnc3ccccc23)o1 | ? | -3 | 1% | 13µM* | 83% | -48%
O=C(/C=C/c1ccc(Br)cc1)NC1CCCCCC1 | ? | -3 | 10% | 2% | ? | -1%
Cc1ccsc1/C=N\NC(=O)c1cc(C(C)(C)C)[nH]n1 | ? | 1 | 8% | 0% | 5µM* | -3%
CCCCCNC(=O)c1cc2c(=O)n3ccccc3nc2n1C | · | · | · | 4% | · | ·
COc1ccc(CN(C(=S)Nc2ccccc2)C2CC(=O)N(c3ccc(F)cc3)C2=O)cc1 (centres undefined) | 0% | -2 | 4% | 21% | -50% | 3%
O=C(Nc1cccc(O)c1)c1ccc([N+](=O)[O-])cc1Cl | 1% | 1 | 10% | 2% | 5µM* | 24%
Cc1cccc(-c2nc(N)nc(N)n2)c1 | 11% | 1 | -1% | 0% | ? | 6%
Cc1ccc(-c2nc3cc(Cl)ccc3o2)cc1NC(=O)COc1ccccc1C | · | · | · | · | 2% | ·
Clc1cccc(CNCCCSc2nnnn2-c2ccccc2)c1 | · | · | · | 4% | · | ·
CCc1cccc(NC(=O)Cn2c(=O)n3nc(-c4cccc(F)c4)nc3c3ccccc32)c1 | ? | · | · | 5.6µM* | · | ·
CC(C)(C)OC(=O)N[C@H](C(=O)OC(C)(C)C)c1ccc2c(c1)OCO2 | ? | 0 | · | -1% | -13% | 6%
C#CCOCCOCCOCCNc1nc(N2CCN(C(=O)CCCCCCCCCCNC(=O)[C@@H](CCC(=O)O)n3cc(CCCCCN)nn3)CC2)nc(N2CCN(C(=O)CCCCCCCCCCNC(=O)[C@H](CO)n3cc(CCCCCN)nn3)CC2)n1 | ? | 0 | -23% | 0% | 0% | -10%
CCc1ccc(/C=C\C(=O)N2CCc3ccccc3C2)cc1 | 2% | -4 | 8% | 3% | ? | 10%
CC(=O)Cn1cnc2c(sc3nc(C)cc(C)c32)c1=O | 1% | -1 | 0% | 0% | 11µM* | 20%
Cc1nc(N)sc1N=Nc1ccccc1C(F)(F)F | ? | 0 | -10% | 3% | 7.1µM* | ?
COc1cc(/C=N/N2CCOCC2)ccc1OCc1ccccc1 | -9% | -1 | -7% | 6% | 7.9µM* | 14%
CCOc1ccc(NC(=O)C(=O)NCCc2sc(-c3ccc(C)cc3)nc2C)cc1 | · | · | · | -1% | 17% | ·
Cc1ccc2oc(-c3ccc(C)c(NC(=O)COc4ccc(Cl)cc4)c3)nc2c1 | · | · | · | · | -1% | ·
S=C(NCc1ccco1)Nc1ccc(Br)cc1Cl | ? | 1 | 1% | 10% | 10µM* | -21%
O=C(O)c1ccc(N/N=C2/CCCc3ccccc32)cc1 | ? | 1 | 1% | 4% | 7.1µM* | -8%
Cc1ccc(NC(=O)C2CCCC2)c(Br)c1 | · | 0 | · | 0% | 29% | -11%
O=C(c1cc2ccccc2o1)N1CCCC1 | 8% | -1 | 8% | -1% | 56% | 17%
c1csc(-c2noc(COc3ccc4c(c3)CCCC4)n2)c1 | 11% | -3 | 7% | 7% | 4µM* | 14%
CCCn1nc2cc(C(=O)NCCc3cccs3)ccc2c1OCC | 13% | 0 | 8% | 3% | 11µM* | -1%
COC(=O)c1ccc(COC(=O)c2ccc(N(C)C)cc2)cc1 | -1% | -4 | ? | 0% | 5µM* | -1%
N#C/C(=C\c1ccccn1)c1nc2ccccc2s1 | -3% | 6 | -1% | 18µM* | -27% | -32%

High-throughput results: PubChem, National Center for Advancing Translational Sciences (NCATS)
